Several values for one entry are separate records, joined by “and”; a condition that tells them apart may be missing. Equal entries are not always repeated. The whole screen tested about 5,500 compounds, of which about 2,000 (36%) were called active. Not shown: some 18% with an inconclusive outcome. No stated cut-off is given here; in the data, active means normalized growth mostly below about 0.91 (no sharp cut-off); inconclusive means no clear call, values can overlap the other calls; inactive means mostly above about 0.92. The list shows a part of the results.
Test: chemical genetic growth profiling, strain panel (AID 1159580);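 further: tested at 20 µM; growth read once vehicle control cultures reached saturation at 30 °C; 1 = growth at the plate median or of vehicle wells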
Settings: S. cerevisiae deletion strains, growth OD

Measured: normalized growth

NC(=O)CC[C@@H](N)C(=O)O
inactive: locus YAL021C, strain ccr4, stronger effect = lower value 1.02 | locus YAL026C, strain drs2, stronger effect = lower value 1.05 | locus YAL030W, strain snc1, stronger effect = lower value 1.04 | locus YBL061C, strain skt5, stronger effect = lower value 1.03 | locus YBR009C, strain hhf1, stronger effect = lower value 1.03 | locus YBR021W, strain FUR4, stronger effect = lower value 1.04 | locus YBR023C, strain chs3, stronger effect = lower value 1.03 | locus YBR171W, strain sec66, stronger effect = lower value 1.05 | locus YBR229C, strain ROT2, stronger effect = lower value 1.01 | locus YBR231C, strain swc5, stronger effect = lower value 1.02 | locus YBR279W, strain paf1, stronger effect = lower value 1.02 | locus YCL011C, strain gbp2, stronger effect = lower value 1.02 | locus YCL016C, strain dcc1, stronger effect = lower value 1.02 | locus YCL029C, strain bik1, stronger effect = lower value 1.01 | locus YCL061C, strain MRC1, stronger effect = lower value 1.02 | locus YCL069W, strain vba3, stronger effect = lower value 1.02 | locus YCR088W, strain abp1, stronger effect = lower value 1.03 | locus YDL005C, strain med2, stronger effect = lower value 1.04 | locus YDL035C, strain GPR1, stronger effect = lower value 1.06 | locus YDL040C, strain nat1, stronger effect = lower value 1.02 | locus YDL074C, strain BRE1, stronger effect = lower value 1.09 | locus YDL101C, strain DUN1, stronger effect = lower value 1.02 | locus YDL185W, strain tfp1, stronger effect = lower value 1.01 | locus YDL192W, strain arf1, stronger effect = lower value 1.03 | locus YDR001C, strain nth1, stronger effect = lower value 1.02 | locus YDR069C, strain doa4, stronger effect = lower value 1.03 | locus YDR101C, strain arx1, stronger effect = lower value 1.01 | locus YDR137W, strain rgp1, stronger effect = lower value 1.06 | locus YDR159W, strain sac3, stronger effect = lower value 1.08 | locus YDR162C, strain NBP2, stronger effect = lower value 1.05 | locus YDR195W, strain ref2 1.01 | locus YDR297W, strain sur2, stronger effect = lower value 1.02 | locus YDR318W, strain mcm21, stronger effect = lower value 0.996 | locus YDR334W, strain swr1, stronger effect = lower value 1.03 | locus YDR335W, strain msn5, stronger effect = lower value 1.04 | locus YDR388W, stronger effect = lower value 0.993 | locus YDR392W, strain spt3, stronger effect = lower value 0.937 | locus YDR502C, strain sam2, stronger effect = lower value 1.02 | locus YEL003W, strain gim4, stronger effect = lower value 1.02 | locus YEL037C, strain rad23, stronger effect = lower value 1.03 | locus YEL061C, strain CIN8 (second series), stronger effect = lower value 1.02 | locus YEL061C, strain CIN8, stronger effect = lower value 1.02 | locus YER015W, strain faa2, stronger effect = lower value 1.03 | locus YER016W, strain bim1, stronger effect = lower value 1.02 | locus YER110C, stronger effect = lower value 0.996 | locus YER111C, strain swi4, stronger effect = lower value 1.02 | locus YER155C, strain BEM2 (second series), stronger effect = lower value 0.971 | locus YER155C, strain BEM2, stronger effect = lower value 1.01 | locus YER167W, strain BCK2, stronger effect = lower value 1.02 | locus YFR010W, strain ubp6, stronger effect = lower value 1.05 | locus YGL078C, strain dbp3, stronger effect = lower value 1.03 | locus YGL086W, strain mad1, stronger effect = lower value 1.02 | locus YGL167C, strain pmr1, stronger effect = lower value 1.04 | locus YGL173C, strain kem1, stronger effect = lower value 1.04 | locus YGL227W, strain vid30, stronger effect = lower value 1.02 | locus YGL240W, strain doc1, stronger effect = lower value 1.02 | locus YGL248W, strain PDE1, stronger effect = lower value 1.02 | locus YGL253W, strain hxk2, stronger effect = lower value 1.06 | locus YGR078C, strain PAC10, stronger effect = lower value 1.04 | locus YGR135W, strain pre9, stronger effect = lower value 1.02 | locus YGR252W, strain gcn5, stronger effect = lower value 1.14 | locus YHR013C, strain ard1, stronger effect = lower value 1.07 | locus YHR027C, strain rpn1, stronger effect = lower value 1.04 | locus YHR030C, strain SLT2, stronger effect = lower value 1.02 and 1.05 | locus YHR079C, strain IRE1 (second series), stronger effect = lower value 0.987 | locus YHR079C, strain IRE1, stronger effect = lower value 1.03 | locus YHR094C, strain hxt1, stronger effect = lower value 0.984 | locus YHR129C, strain ARP1, stronger effect = lower value 1.03 | locus YHR142W, strain chs7, stronger effect = lower value 1.05 | locus YHR200W, strain rpn10, stronger effect = lower value 1 | locus YIL066C, strain RNR3, stronger effect = lower value 1.05 | locus YIL073C, strain SPO22, stronger effect = lower value 1.13 | locus YIL125W, strain kgd1, stronger effect = lower value 1.02 | locus YIR030C, strain dcg1, stronger effect = lower value 0.998 | locus YJL092W, strain hpr5, stronger effect = lower value 1.03 | locus YJL095W, strain BCK1 (second series), stronger effect = lower value 1.02 | locus YJL095W, strain BCK1, stronger effect = lower value 1.05 and 1.04 | locus YJL115W, strain asf1, stronger effect = lower value 1.02 | locus YJL129C, strain trk1, stronger effect = lower value 1.07 | locus YJL134W, strain LCB3, stronger effect = lower value 1.01 | locus YJL154C, strain vps35, stronger effect = lower value 1.02 | locus YJL164C, strain tpk1, stronger effect = lower value 1.03 | locus YJL166W, strain qcr8, stronger effect = lower value 1.04 | locus YJL168C, strain set2, stronger effect = lower value 0.989 | locus YJL187C, strain SWE1 (second series), stronger effect = lower value 1.03 | locus YJL187C, strain SWE1, stronger effect = lower value 1.06 | locus YJR043C, strain POL32, stronger effect = lower value 1.04 | locus YJR066W, strain TOR1, stronger effect = lower value 1 | locus YKL009W, strain mrt4, stronger effect = lower value 1.08 | locus YKL068W, stronger effect = lower value 1.02 | locus YKL085W, strain MDH1 (second series), stronger effect = lower value 1.01 | locus YKL085W, strain MDH1, stronger effect = lower value 1.01 | locus YKL160W, strain elf1, stronger effect = lower value 1.02 | locus YKR001C, strain vps1, stronger effect = lower value 1.05 | locus YKR026C, strain gcn3, stronger effect = lower value 1.03 | locus YKR091W, strain srl3, stronger effect = lower value 1.03 | locus YLL001W, strain dnm1, stronger effect = lower value 1 | locus YLL026W, stronger effect = lower value 1.03 | locus YLL041C, strain sdh2, stronger effect = lower value 1.02 | locus YLR027C, strain aat2, stronger effect = lower value 1.02 | locus YLR039C, strain RIC1, stronger effect = lower value 1.11 | locus YLR058C, strain SHM2, stronger effect = lower value 1.02 | locus YLR102C, strain apc9, stronger effect = lower value 0.98 | locus YLR113W, strain HOG1, stronger effect = lower value 1.02 | locus YLR221C, strain rsa3, stronger effect = lower value 1.04 | locus YLR258W, strain gsy2, stronger effect = lower value 1.02 | locus YLR262C, strain YPT6 (second series), stronger effect = lower value 1.05 | locus YLR262C, strain YPT6, stronger effect = lower value 1.1 | locus YLR268W, strain sec22, stronger effect = lower value 1.05 | locus YLR320W, strain mms22, stronger effect = lower value 1.04 | locus YLR330W, strain CHS5, stronger effect = lower value 1.03 | locus YLR342W, strain FKS1 (second series), stronger effect = lower value 1.07 | locus YLR342W, strain FKS1, stronger effect = lower value 1.03 | locus YLR357W, strain rsc2, stronger effect = lower value 1.05 | locus YLR370C, strain arc18, stronger effect = lower value 1.03 | locus YLR371W, strain rom2, stronger effect = lower value 0.993 | locus YLR384C, strain iki3, stronger effect = lower value 1.02 | locus YLR418C, strain cdc73, stronger effect = lower value 1.07 | locus YML016C, strain PPZ1, stronger effect = lower value 1.01 | locus YML032C, strain rad52, stronger effect = lower value 1.02 | locus YML120C, strain ndi1, stronger effect = lower value 1.03 | locus YML124C, strain tub3, stronger effect = lower value 1.01 | locus YMR058W, strain fet3, stronger effect = lower value 1.04 | locus YMR078C, strain ctf18, stronger effect = lower value 0.988 | locus YMR125W, strain sto1, stronger effect = lower value 1.03 | locus YMR129W, stronger effect = lower value 1.02 | locus YMR205C, strain PFK2, stronger effect = lower value 1.04 | locus YMR223W, strain ubp8, stronger effect = lower value 1.02 | locus YMR231W, strain pep5, stronger effect = lower value 1.03 | locus YMR263W, strain SAP30, stronger effect = lower value 1.02 | locus YMR307W, strain GAS1, stronger effect = lower value 1.13 | locus YNL067W, strain RPL9B, stronger effect = lower value 1.03 | locus YNL071W, strain lat1, stronger effect = lower value 1.03 | locus YNL153C, strain GIM3, stronger effect = lower value 1.02 | locus YNL183C, strain NPR1, stronger effect = lower value 1.01 | locus YNL209W, strain ssb2, stronger effect = lower value 1.02 | locus YNL233W, strain BNI4, stronger effect = lower value 1.03 | locus YNL248C, strain rpa49, stronger effect = lower value 1.05 | locus YNL250W, strain rad50, stronger effect = lower value 1.03 | locus YNL271C, strain bni1, stronger effect = lower value 1.02 | locus YNL298W, strain CLA4, stronger effect = lower value 1.02 | locus YNL307C, strain MCK1, stronger effect = lower value 0.995 | locus YNL322C, strain KRE1 (second series), stronger effect = lower value 1.02 | locus YNL322C, strain KRE1, stronger effect = lower value 1.02 | locus YNR049C, strain mso1, stronger effect = lower value 1.04 | locus YNR052C, strain pop2, stronger effect = lower value 1.03 | locus YOL012C, strain htz1 1.02 | locus YOL147C, strain pex11, stronger effect = lower value 1 | locus YOR001W, strain rrp6, stronger effect = lower value 1.04 | locus YOR061W, strain CKA2, stronger effect = lower value 1.02 | locus YOR069W, strain VPS5, stronger effect = lower value 1.01 | locus YOR070C, strain gyp1, stronger effect = lower value 1.01 | locus YOR080W, strain dia2, stronger effect = lower value 1.03 | locus YOR083W, strain WHI5, stronger effect = lower value 1.01 | locus YOR106W, strain vam3, stronger effect = lower value 1.06 | locus YOR136W, strain idh2, stronger effect = lower value 1.02 | locus YOR144C, strain elg1, stronger effect = lower value 1 | locus YOR184W, strain ser1, stronger effect = lower value 1.05 | locus YOR231W, strain MKK1, stronger effect = lower value 1.03 | locus YOR265W, strain rbl2, stronger effect = lower value 1.02 | locus YOR270C, strain vph1, stronger effect = lower value 1.1 | locus YOR290C, strain snf2, stronger effect = lower value 1.03 | locus YOR316C, strain cot1, stronger effect = lower value 0.987 | locus YPL051W, strain arl3, stronger effect = lower value 1 | locus YPL078C, strain atp4, stronger effect = lower value 1.01 | locus YPL106C, strain sse1, stronger effect = lower value 1.01 | locus YPL240C, strain hsp82, stronger effect = lower value 1.02 | locus YPL241C, strain CIN2, stronger effect = lower value 1.01 | locus YPL256C, strain CLN2, stronger effect = lower value 1.05 | locus YPR119W, strain clb2, stronger effect = lower value 0.991 | locus YPR141C, strain kar3, stronger effect = lower value 1.01 | locus YPR163C, strain tif3, stronger effect = lower value 0.99 | locus YPR167C, strain met16, stronger effect = lower value 1 | strain wtn01, stronger effect = lower value 1.06
